# This is a sample that favours compounds with a hit; in the whole collection about 2.7% have one here.
# ATG4B inh: ATG4B protease inhibitors, primary screen, biochemical, fluorescence, uHTS. Cysteine protease ATG4B (Homo sapiens), Q9Y4P1. ATG4B cleavage of LC3-PLA2, NBD-HPC fluorescence, 1 h. inhibition, % at 8.33 µM. hit rate 0.51% among 340,000; in the data active = inhibition above about 40%
# Target sequence (Q9Y4P1 whole entry, looked up): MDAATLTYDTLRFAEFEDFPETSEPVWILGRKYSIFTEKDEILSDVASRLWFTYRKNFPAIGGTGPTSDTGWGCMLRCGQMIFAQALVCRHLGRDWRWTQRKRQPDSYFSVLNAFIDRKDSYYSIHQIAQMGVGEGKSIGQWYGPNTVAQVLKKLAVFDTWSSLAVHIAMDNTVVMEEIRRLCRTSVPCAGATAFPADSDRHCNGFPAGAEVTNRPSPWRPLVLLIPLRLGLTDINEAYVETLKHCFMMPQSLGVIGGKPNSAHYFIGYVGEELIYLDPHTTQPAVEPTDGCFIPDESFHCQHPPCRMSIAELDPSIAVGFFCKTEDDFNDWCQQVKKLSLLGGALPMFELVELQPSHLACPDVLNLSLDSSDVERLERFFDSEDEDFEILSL
# CFTR F508del cor: F508del CFTR correction, initial screen, CFBE line, single point | hit rate 0.36% among 350,000 | activity (quench increase), % at 7.58 µM | CFBE cells, YFP halide quenching; stimulated with forskolin plus potentiator P3; % fluorescence drop versus neutral controls | AID 720511, 2013;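 active = mean added fluorescence quench of at least 8% versus neutral control, with both replicates also reaching 8%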;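 also: cells transiently co-express mutant CFTR-F508del with the halide-sensitive YFP; corrector assay measuring rescue of mutant channel to the surface after 24 h compound exposure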
# SKN-1 inh: suppressors of acrylamide-induced Pgst-4::GFP reporter in worms, primary screen, SKN-1 inhibitor project, whole organism, uHTS, GFP/RFP fluorescence ratio, strain VP596; C. elegans VP596 Pgst-4::GFP/RFP ratio, 24 h; inhibition, % at 21.8 µM; hit rate 0.49% among 360,000;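 active = interference check ratio from 0.5 to 1.5 plus GFP to RFP signal ratio inhibition reaching or exceeding a fixed threshold, cut at about 30% in these data, passing the limit was not always enough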
# MPTP inh: mitochondrial permeability transition pore inhibitors, primary screen, biochemical, isolated mouse mitochondria, absorbance. inhibition, % at 10 µM. hit rate 1.4% among 360,000. AID 602449, 2012. Ca2+ swelling absorbance, 30 min;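 active = inhibition of 50% or more, scaled per plate between neutral and stimulator controls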
# CendR NRP1 mod: modulators of CendR peptide binding to NRP-1, primary screen, biochemical, fluorescence polarization, uHTS | Neuropilin-1 (Homo sapiens), O14786 | FAM-RPARPAR peptide binding to NRP-1 | hit rate 0.85% among 360,000 | inhibition, % at 25 µM;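 active = inhibition or corrected inhibition above about 18%, plus a signal ratio from 0.5 to 1.5, limit read from the data, passing the limit was not always enough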
# Rh123 counter: fluorescence retest of MPTP screen hits in isolated mitochondria, single concentration. AID 624504, 2012. shares compounds with MPTP inh. membrane potential, Rhodamine 123 fluorescence. inhibition, % at 10 µM. hit rate 78% among 5,000; in the data active = inhibition above about 22%
# MPTP abs DR: mitochondrial permeability transition pore inhibitors, dose response, biochemical, absorbance, uHTS hits | shares compounds with MPTP inh | isolated mitochondria swelling | IC50, µM | hit rate 58% among 780; in the data active = IC50 below about 20 µM
# MPTP counter DR: fluorescent counter-screen in isolated mitochondria, dose response, counter-screen for MPTP inhibitor project, biochemical, fluorescence, uHTS hits; shares compounds with MPTP inh; isolated mitochondria counterscreen, fluorescence read-out; IC50, µM; hit rate 49% among 780; in the data active = IC50 below about 80 µM
# Numbers stand for hits; . = inactive; / = no result shown.
SMILES,ATG4B inh,CFTR F508del cor,SKN-1 inh,MPTP inh,CendR NRP1 mod,Rh123 counter,others
COc1ccc2cc(C(=O)N3CCCCCC3)sc(=O)c2c1OC,.,/,.,.,.,/,
C/C(=N\NC(=O)c1ccc(Br)cc1)C1C(=O)c2ccccc2C1=O,.,.,.,73.8,.,79.5,
CC(C)NC(=O)N1[C@H](CO)[C@@H](c2ccccc2)[C@@H]1CN(C)C(=O)c1cccnc1,/,.,/,/,/,/,
N#CC1=C(N)N2C(=C(C#N)C1c1ccc(Br)cc1)Nc1ccccc12 (stereo not given),.,.,/,/,/,/,
O=C(C[C@@H]1CC[C@@H]2[C@H](COC[C@@H](O)CN2Cc2cccc(-c3ccncc3)c2)O1)N1CCCCC1,/,.,/,/,/,/,
CCN(CC)c1ccc(-c2sc(Nc3ccccc3)n[n+]2-c2ccc(F)cc2)cc1,.,.,.,60.8,.,102.0,
Cc1ccc([N+](=O)[O-])cc1NC(=O)C(Sc1ccccc1)c1ccccc1 (stereo not given),.,/,.,94,.,79,
Cc1noc(C)c1NC(=O)N(C)C[C@@H]1Oc2ccc(NS(=O)(=O)c3ccc(Cl)cc3)cc2CC(=O)N([C@H](C)CO)C[C@H]1C,/,.,/,/,/,/,
CN(Cc1ccc(F)cc1)S(=O)(=O)c1nnc(NC(=O)c2ccccc2Br)s1,.,.,.,60,.,71,
Cc1cccc(OCCCSc2nc3ccccc3[nH]2)c1,.,/,.,50.6,.,63.6,
CC1=CN2C(=N)/C(=C/c3ccc(Sc4ccc(Cl)cc4)o3)C(=O)N=C2S1,.,/,.,58,.,41,
CO[C@@H]1CN(C)C(=O)c2ccc(NC(=O)C3CC3)cc2OC[C@H](C)N(C(=O)CN2CCOCC2)C[C@H]1C,/,.,/,/,/,/,
CCc1cc(=O)n2c([nH]c3ccccc32)c1C#N,.,/,.,.,.,/,
C[C@@H]1CN([C@@H](C)CO)C(=O)c2ccccc2-c2ccccc2CO[C@@H]1CN(C)S(=O)(=O)c1ccc(Cl)cc1,/,.,/,/,/,/,
O=C(Nc1csc([N+](=O)[O-])c1)Nc1ccccc1Cl,.,.,.,88.8,.,80.5,
CCOc1cc(CNCCO)cc(Br)c1OCc1ccccc1Cl,.,/,.,82.2,.,20.4,
O=C(c1ccc(F)cc1)N1CC(=O)N2[C@H](C1)[C@@H](c1ccc(C3=CCCC3)cc1)[C@@H]2CO,/,.,/,/,/,/,
Oc1c(Br)cc(Br)cc1C=Nc1ccc2c(c1)OCCO2,.,.,.,.,.,/,
c1ccc(-c2csc3ncnc(NCC4COc5ccccc5O4)c23)cc1 (stereo not given),.,/,.,97,.,85,
CC(OC(=O)c1cccc(S(=O)(=O)Nc2cccc(C(F)(F)F)c2)c1)C(=O)Nc1ccc2c(c1)OCCO2 (stereo not given),.,/,.,67,31,69,
COc1ccc(S(=O)(=O)Nc2cc(C(C)C)c(O)cc2C)cc1,.,/,.,.,.,/,
O=C(Nc1ccccc1)Nc1ccc(S(=O)(=O)N2CCCCC2)cc1,.,/,.,98.6,.,88.7,
O=C(OCc1ccccc1)N(CCCCN(CCCNCc1ccccc1)C(=O)OCc1ccccc1)CCCNCc1ccccc1,.,.,.,63.6,.,.,
CCOC(=O)C1(C)NC(c2ccccc2F)C2C(=O)N(CC)C(=O)C21 (stereo not given),.,.,.,.,.,/,
Cc1ccc(NC(=S)N2CCn3cccc3C2c2cccnc2)cc1 (stereo not given),.,/,.,.,.,/,
SMILES,ATG4B inh,CFTR F508del cor,SKN-1 inh,MPTP inh,CendR NRP1 mod,Rh123 counter,others
CCS(=O)(=O)N1[C@H](CO)[C@@H](c2ccccc2)C12CN(C(=O)C1CCCC1)C2,/,.,/,/,/,/,
COCCNc1nc2nonc2nc1NC(C)c1ccccc1Cl (stereo not given),.,.,.,75,.,96,
Cc1ccc(S(=O)(=O)N[C@@H]2CC[C@@H](CC(=O)NC3CCCCC3)O[C@@H]2CO)cc1,/,.,/,/,/,/,
CCOC(=O)c1cccc(NC(=O)/C=C/c2ccc([N+](=O)[O-])cc2)c1,.,/,.,92.2,.,78.2,
CN(C)CCCN1c2ccccc2Sc2ccc(Cl)cc21,.,.,.,90.6,.,.,MPTP abs DR=4.99;MPTP counter DR=.
O=c1/c(=C/c2ccc(O)c([N+](=O)[O-])c2)sc2nc3ccccc3n12,.,.,.,66.5,.,29.8,
Cc1oc(S(=O)(=O)N2CCCCC2)cc1NC(=O)Nc1ccccc1,.,.,.,51.2,.,54.0,
CCOc1cc(CNCCCN2CCOCC2)cc(Br)c1OCc1ccccc1Cl,.,.,.,99.6,.,.,
O=C(O)COCC(=O)NCc1nc(-c2ccc(C(F)(F)F)cc2)no1,.,.,.,.,.,/,
CCCCCCC[C@@H](C/C=C/CCC(=O)N(C)C/C(=C/Cl)C/C(=C\C(=O)N1C[C@H](O)CC1=O)OC)OC,.,.,.,74.5,.,102.0,
NCCCCCCNS(=O)(=O)c1cccc2c(Cl)cccc12,.,.,.,108.1,.,.,MPTP abs DR=7.44;MPTP counter DR=46.5
Cc1cc(C)c2nc3sc(=Cc4ccc(-c5ccccc5C(=O)O)o4)c(=O)n3c2c1,/,.,.,.,.,/,
O=[N+]([O-])c1cccnc1Oc1ccc(C2SCCS2)cc1,.,.,.,.,.,/,
CCCCSCc1nc2nc(Cl)c(Cl)nc2[nH]1,/,.,.,72,.,83,
O=C(NCCN1CCc2ccccc2C1)Nc1ccc([N+](=O)[O-])cc1,.,.,.,94,.,84,
C[C@@H]1CCCCO[C@@H](CN(C)C(=O)Nc2ccc(C(F)(F)F)cc2)[C@@H](C)CN([C@H](C)CO)C(=O)c2cc(NC(=O)Nc3ccc(F)cc3)ccc2O1,/,.,/,/,/,/,
O=C(NC(=S)Nc1nc(-c2cccc([N+](=O)[O-])c2)cs1)c1cc(Cl)ccc1Cl,.,.,.,57,.,.,MPTP abs DR=19;MPTP counter DR=<2.5
C[C@H]1CN([C@@H](C)CO)C(=O)c2cc(C#Cc3ccccc3)cnc2O[C@@H]1CN(C)S(=O)(=O)c1ccccc1F,/,.,/,/,/,/,
COc1ccc(C)c2sc(N(CCCN(C)C)C(=O)CS(=O)(=O)c3ccc(F)cc3)nc12,.,.,.,85.4,.,.,MPTP abs DR=5.7;MPTP counter DR=.
C[C@H](CO)N1C[C@H](C)[C@H](CN(C)C(=O)Nc2ccccc2F)Oc2ncc(-c3ccccc3)cc2C1=O,/,.,/,/,/,/,
CCCNC(=O)N1[C@H](CO)[C@H](c2ccccc2)[C@@H]1CNC(C)=O,/,.,/,/,/,/,
C[C@@H]1CN([C@@H](C)CO)C(=O)c2cc(NC(=O)c3ccncc3)ccc2O[C@@H]1CN(C)Cc1ccc(C(=O)O)cc1,/,.,/,/,/,/,
CCOc1cccc(CNCCO)c1OCc1ccc(Cl)cc1,.,/,.,.,.,/,
Cc1ccc(S(=O)(=O)N(C)C[C@H]2Oc3ccc(NC(=O)Nc4cccc5ccccc45)cc3C(=O)N([C@@H](C)CO)C[C@H]2C)cc1,/,.,/,/,/,/,

# Screening results (PubChem BioAssay)
